Source: PubChem BioAssay (Tox21)
Records with an inconclusive call do not appear. The source made the active and inactive calls. Unless noted, calls follow the shape of the dose curve; as a rule, active = well fitted curve in the direction sought with a large enough effect in the repeat runs; inconclusive = weak or mixed curves; inactive = no such curve, though single readings can be large; an effect the other way counts as inactive or inconclusive.

Assays:
[1] = qHTS assay to identify small molecule antagonists of the progesterone receptor (PR) signaling pathway - cell viability counter screen (AID 1346798); details: PR-UAS-bla HEK293T viability, CellTiter-Glo luminescence, 16 h; series mostly up to 92.4 µM; also: nearly all actives have a fitted effect of over 50% in size; also: potency is read from the fitted curve at half-maximal effect
How it was run: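 Same-well multiplex: after 16 hr at 37C with compound and R5020 stimulation, HEK293T cells carrying a UAS-bla reporter received LiveBLAzer substrate (2 hr RT), then CellTiter-Glo (30 min RT) for luminescent viability.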

[2] = qHTS assay to identify small molecule agonists of the progesterone receptor (PR) signaling pathway - cell viability counter screen (AID 1346799; calls by dose curve; also: nearly all actives have a fitted effect of over 45% in size; also: potency is read from the fitted curve at half-maximal effect); details: PR-UAS-bla HEK293T viability, CellTiter-Glo luminescence, 16 h; series mostly up to 92.4 µM
How it was run: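 Counter screen for cytotoxicity: compound-treated PR-UAS-bla HEK293T cells (16 hr, 37C, 5% CO2) were assayed with CellTiter-Glo, luminescence measured after 30 min at room temperature.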

[3] = biological target: Thyrotropin-releasing hormone receptor (Homo sapiens) (UniProt P34981); experiment: qHTS assay to identify small molecule antagonists of the thyrotropin-releasing hormone receptor (TRHR) signaling pathway (AID 1346877; active = well fitted inhibition curve with a large enough effect in the repeat runs, not every such curve was filed as active; also: % is scaled to controls: 0 for no effect and ±100 for the full control effect); details: TRHR-HEK293, TRH-induced calcium fluorescence, antagonist mode; series mostly up to 51.3 µM
How it was run: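 Cells (TRHR-HEK293) are plated and kept 18 h at 37 °C/5% CO2. A calcium-sensitive dye is added for 2 h, compound follows for 5 min at room temperature, and TRH is then given at 1 nM final.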

[4] = biological target: Thyrotropin-releasing hormone receptor (Homo sapiens) (UniProt P34981); experiment: qHTS assay to identify small molecule agonists of the thyrotropin-releasing hormone receptor (TRHR) signaling pathway (AID 1346891; calls by dose curve;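 also: HEK293 cells expressing TRHR with calcium dye readout; % is scaled to controls: 0 for no effect and ±100 for the full control effect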); details: TRHR-HEK293 calcium fluorescence, agonist mode; series mostly up to 57.6 µM
How it was run: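 Agonist-mode calcium mobilisation screen: TRHR-transfected HEK293 cells cultured overnight (18 h), dye-loaded for 2 h at 37 °C, exposed to compounds, and monitored by fluorescence for 3 min.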

[5] = Human pregnane X receptor (PXR) small molecule agonists, qHTS cell viability counter screen (AID 1346977); details: PXR-Luc HepG2 viability, CellTiter-Fluor, 24 h; series mostly up to 92.4 µM; also: nearly all actives have a fitted effect of over 50% in size; also: potency is read from the fitted curve at half-maximal effect
How it was run: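 Measures live-cell protease fluorescence (CellTiter-Fluor) in PXR-Luc HepG2 cells treated 24hr with compounds at 37C. Cells had 5hr to attach before pin transfer of DMSO solutions.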

[6] = Caspase-3/7 induction in HepG2 cells by small molecules, qHTS assay (AID 1346978); details: HepG2 caspase-3/7 activation, Caspase-Glo luminescence, 17 h; series mostly up to 92.4 µM; also: nearly all actives have a fitted effect of over 15% in size; also: potency is read from the fitted curve at half-maximal effect
How it was run: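 Wild-type HepG2 cells, 2,000/well, settled 5 hr at 37 C and 5% CO2, then compound-treated for 17 hr; caspase-3/7 activity read by luminescent Caspase-Glo 3/7 after 30 min at room temperature.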

[7] = Caspase-3/7 induction in CHO-K1 cells by small molecules, qHTS cell viability counter screen (AID 1346979); details: CellTiter-Fluor fluorescence, 17 h; series mostly up to 92.4 µM; also: nearly all actives have a fitted effect of over 35% in size; also: potency is read from the fitted curve at half-maximal effect
How it was run: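 In the same wells as the caspase read, viability of compound-treated wild-type CHO-K1 cells was assessed using CellTiter-Fluor, added after 16hr at 37C and measured by fluorescence following 1hr further incubation.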

[8] = Caspase-3/7 induction in HepG2 cells by small molecules, qHTS cell viability counter screen (AID 1346981); details: CellTiter-Fluor fluorescence, 17 h; series mostly up to 92.4 µM; also: nearly all actives have a fitted effect of over 30% in size; also: potency is read from the fitted curve at half-maximal effect
How it was run: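 Steps: seed 2,000 HepG2 cells per well; incubate 5 hr at 37 C; pin-add compounds in DMSO; incubate 16 hr; add CellTiter-Fluor; after 1 hr at 37 C and 5% CO2, read fluorescence.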

[9] = biological target: Nuclear receptor subfamily 1 group I member 2 (Homo sapiens) (UniProt O75469); experiment: Human pregnane X receptor (PXR) small molecule agonists, qHTS assay (AID 1346982); details: PXR-Luc HepG2, CYP3A4 luciferase reporter, 24 h; series mostly up to 92.4 µM; also: nearly all actives have a fitted effect of over 35% in size; also: potency is read from the fitted curve at half-maximal effect; as to activation: % is scaled to controls: 0 for no effect and ±100 for the full control effect
How it was run: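 Agonist mode qHTS: PXR-Luc HepG2 cells plated 5 hr before DMSO-dissolved compounds were pinned in, cultured 24 hr at 37 C, 5% CO2; ONE-Glo luminescence readout.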

[10] = qHTS assay to identify small molecule agonists of the TGF-beta/Smad signaling pathway - cell viability counter screen (AID 1346829); details: SBE-bla HEK293T viability, CellTiter-Glo luminescence, 5 h; series mostly up to 76.8 µM; also: nearly all actives have a fitted effect of over 45% in size; also: potency is read from the fitted curve at half-maximal effect
How it was run: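 In parallel with the Smad reporter read, viability of HEK 293T cells stably carrying SBE-bla is quantified by ATP luminescence following 5 hr compound treatment.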

[11] = qHTS assay to identify small molecule agonists of the TGF-beta/Smad signaling pathway (AID 1346859; active = well fitted activation curve with a large enough effect in the signal ratio in the repeat runs, not every such curve was filed as active; the % refers to the signal ratio; also: % is scaled to controls: 0 for no effect and ±100 for the full control effect); details: SBE-bla HEK293T, TGF-beta/Smad beta-lactamase reporter, 5 h; series mostly up to 76.8 µM
How it was run: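 Smad-responsive beta-lactamase reporter cells (HEK 293T) received compounds from DMSO stocks after overnight attachment, were incubated 5 hr, then treated 2 hr with FRET substrate before dual-emission fluorescence measurement (405 nm excitation).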

[12] = Caspase-3/7 induction in CHO-K1 cells by small molecules, qHTS assay (AID 1346980); details: CHO-K1 caspase-3/7 induction, Caspase-Glo luminescence, 17 h; series mostly up to 92.4 µM; also: % is scaled to controls: 0 for no effect and ±100 for the full control effect; nearly all actives have a fitted effect of over 15% in size
How it was run: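 Wild-type CHO-K1 cells exposed to compounds for 17hr at 37 C, 5% CO2. Caspase-3/7 activity then measured by Caspase-Glo 3/7 luminescence after 30min at room temperature.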

[13] = biological target: Cytochrome P450 2D6 (Homo sapiens) (UniProt P10635); experiment: Cytochrome P450 Family 2 Subfamily D Member 6 (CYP2D6) small molecule antagonists: luciferase reporter qHTS assay (AID 1671196); details: P450-Glo CYP2D6 enzyme assay, luciferin luminescence, 1 h; series mostly up to 115 µM; also: nearly all actives have a fitted effect of over 50% in size; also: potency is read from the fitted curve at half-maximal effect
How it was run: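 P450-Glo format: CYP2D6 converts a proluciferin substrate to luciferin in an NADPH-driven reaction lasting 1 h at room temperature. Light output, proportional to CYP2D6 activity, reflects interference by test chemicals.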

[14] = qHTS assay to identify small molecule antagonists of the TGF-beta/Smad signaling pathway - cell viability counter screen (AID 1346824); details: SBE-bla HEK293T viability, CellTiter-Glo luminescence; series mostly up to 76.8 µM; also: % is scaled to controls: 0 for no effect and ±100 for the full control effect; nearly all actives have a fitted effect of over 50% in size
How it was run: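 SBE-bla HEK 293T cells, incubated overnight, then compound plus 0.25 ng/mL TGF-beta1 (stock added) for 5 hr at 37 C. Viability was read in the same wells by CellTiter-Glo luminescence after 30 min at room temperature.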

[15] = biological target: Nuclear receptor subfamily 1 group I member 2 (Rattus norvegicus) (UniProt Q9R1A7); experiment: Rat pregnane X receptor (rPXR) activation by small molecules, qHTS assay (AID 1346983); details: rPXR luciferase reporter cells, One-Glo luminescence, 24 h; max activation: hits give high values; also: % is scaled to controls: 0 for no effect and ±100 for the full control effect; nearly all actives have a fitted effect of over 20% in size
How it was run: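 Cell-based rPXR activation assay: rPXR cells, 2,000 per well, rested 5hr at 37 C, then exposed to compounds in DMSO for 24 hr at 37 C. Luciferase activity read by One-Glo luminescence after 30 min at room temperature.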

[16] = biological target: Nuclear receptor subfamily 1 group I member 2 (Homo sapiens) (UniProt O75469); experiment: Human pregnane X receptor (PXR) activation by small molecules, qHTS assay (AID 1346985); details: DPX-2 HepG2 CYP3A4-luciferase, 24 h; series mostly up to 38.3 µM; also: nearly all actives have a fitted effect of over 40% in size; also: potency is read from the fitted curve at half-maximal effect
How it was run: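 DPX-2 cells (HepG2 co-transfected with a PXR response element and a CYP3A4-promoter luciferase construct) were seeded at 2,000 per well, rested 5 hr at 37C, then exposed to DMSO-dissolved compounds for 24 hr. Activation was read as luciferase luminescence.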

[17] = biological target: Nuclear receptor subfamily 1 group I member 2 (Homo sapiens) (UniProt O75469); experiment: CYP3A4 induction through human pregnane X receptor (PXR) by small molecules, qHTS assay (AID 1346984); details: DPX-2 HepG2 PXR, CYP3A4-luciferin luminescence, 24 h; series mostly up to 46.1 µM; also: % is scaled to controls: 0 for no effect and ±100 for the full control effect; nearly all actives have a fitted effect of over 40% in size
How it was run: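 Steps: seed DPX-2 cells, 5 hr at 37C; pin-transfer compounds; 24 hr at 37C; add Luciferin-IPA (3uM final), 3 hr at 37C; add One-Glo, 30 min RT; read luminescence.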

[18] = biological target: Progesterone receptor (Homo sapiens) (UniProt P06401); experiment: qHTS assay to identify small molecule antagonists of the progesterone receptor (PR) signaling pathway (AID 1346795; active = well fitted inhibition curve with a large enough effect in the signal ratio in the repeat runs, not every such curve was filed as active; the % refers to the signal ratio; also: potency is read from the fitted curve at half-maximal effect); details: PR-UAS-bla HEK293T, beta-lactamase FRET ratio, 16 h; series mostly up to 92.4 µM
How it was run: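 HEK293T PR-UAS-bla reporter cells in charcoal-stripped serum (2%) received compound after a 6 hr settling period, followed by R5020 agonist at 1 nM final; 16 hr incubation preceded the FRET substrate step and fluorescence measurement.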

Cytochrome P450 2D6 (Homo sapiens), sequence (P10635 whole entry, looked up): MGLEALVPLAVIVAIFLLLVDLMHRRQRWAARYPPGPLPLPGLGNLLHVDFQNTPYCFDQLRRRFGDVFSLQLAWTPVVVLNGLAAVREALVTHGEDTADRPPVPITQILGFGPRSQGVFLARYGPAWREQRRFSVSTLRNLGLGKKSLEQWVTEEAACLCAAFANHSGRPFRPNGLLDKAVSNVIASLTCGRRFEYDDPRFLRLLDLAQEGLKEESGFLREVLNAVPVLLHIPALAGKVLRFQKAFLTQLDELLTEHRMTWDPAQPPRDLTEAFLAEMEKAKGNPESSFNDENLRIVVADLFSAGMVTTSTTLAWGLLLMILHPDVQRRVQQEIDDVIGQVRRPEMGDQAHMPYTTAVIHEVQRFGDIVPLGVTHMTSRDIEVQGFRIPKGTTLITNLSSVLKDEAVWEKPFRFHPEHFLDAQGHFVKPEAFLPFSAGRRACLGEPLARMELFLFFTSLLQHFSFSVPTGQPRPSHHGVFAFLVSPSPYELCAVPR
Thyrotropin-releasing hormone receptor (Homo sapiens), sequence (P34981 whole entry, looked up): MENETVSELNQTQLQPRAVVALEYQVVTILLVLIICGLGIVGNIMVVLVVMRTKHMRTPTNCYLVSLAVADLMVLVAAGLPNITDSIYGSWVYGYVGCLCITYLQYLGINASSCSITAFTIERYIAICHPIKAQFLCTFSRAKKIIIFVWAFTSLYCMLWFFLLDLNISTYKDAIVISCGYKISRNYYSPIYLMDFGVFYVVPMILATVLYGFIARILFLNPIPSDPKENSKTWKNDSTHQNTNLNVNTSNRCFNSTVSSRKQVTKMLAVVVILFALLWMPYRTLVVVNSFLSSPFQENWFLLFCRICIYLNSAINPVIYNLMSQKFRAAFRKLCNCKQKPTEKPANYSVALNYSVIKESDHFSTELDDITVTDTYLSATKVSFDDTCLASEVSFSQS
Nuclear receptor subfamily 1 group I member 2 (Rattus norvegicus), sequence (Q9R1A7 whole entry, looked up): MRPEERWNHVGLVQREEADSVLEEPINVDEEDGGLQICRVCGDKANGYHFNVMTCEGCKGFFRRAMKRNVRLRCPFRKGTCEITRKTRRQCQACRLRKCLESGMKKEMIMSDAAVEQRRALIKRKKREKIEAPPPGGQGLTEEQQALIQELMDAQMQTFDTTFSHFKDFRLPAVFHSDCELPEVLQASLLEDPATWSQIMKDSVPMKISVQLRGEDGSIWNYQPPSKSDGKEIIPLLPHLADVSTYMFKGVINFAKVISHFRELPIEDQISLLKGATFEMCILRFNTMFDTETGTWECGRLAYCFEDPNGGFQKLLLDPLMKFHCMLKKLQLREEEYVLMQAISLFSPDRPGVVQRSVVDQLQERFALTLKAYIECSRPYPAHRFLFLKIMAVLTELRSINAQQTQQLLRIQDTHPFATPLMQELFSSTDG
Nuclear receptor subfamily 1 group I member 2 (Homo sapiens), sequence (O75469 whole entry, looked up): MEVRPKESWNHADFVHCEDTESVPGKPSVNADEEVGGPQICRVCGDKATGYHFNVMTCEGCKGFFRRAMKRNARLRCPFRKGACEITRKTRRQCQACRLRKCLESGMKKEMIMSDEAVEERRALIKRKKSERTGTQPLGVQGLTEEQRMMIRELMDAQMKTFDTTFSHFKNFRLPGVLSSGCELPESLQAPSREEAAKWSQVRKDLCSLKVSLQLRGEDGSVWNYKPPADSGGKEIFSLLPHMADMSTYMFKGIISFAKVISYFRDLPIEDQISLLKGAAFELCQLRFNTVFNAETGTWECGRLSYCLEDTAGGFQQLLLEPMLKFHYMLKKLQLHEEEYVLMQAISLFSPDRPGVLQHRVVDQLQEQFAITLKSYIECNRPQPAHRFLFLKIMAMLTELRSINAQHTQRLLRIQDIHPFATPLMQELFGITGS
Progesterone receptor (Homo sapiens), sequence (P06401 whole entry, looked up): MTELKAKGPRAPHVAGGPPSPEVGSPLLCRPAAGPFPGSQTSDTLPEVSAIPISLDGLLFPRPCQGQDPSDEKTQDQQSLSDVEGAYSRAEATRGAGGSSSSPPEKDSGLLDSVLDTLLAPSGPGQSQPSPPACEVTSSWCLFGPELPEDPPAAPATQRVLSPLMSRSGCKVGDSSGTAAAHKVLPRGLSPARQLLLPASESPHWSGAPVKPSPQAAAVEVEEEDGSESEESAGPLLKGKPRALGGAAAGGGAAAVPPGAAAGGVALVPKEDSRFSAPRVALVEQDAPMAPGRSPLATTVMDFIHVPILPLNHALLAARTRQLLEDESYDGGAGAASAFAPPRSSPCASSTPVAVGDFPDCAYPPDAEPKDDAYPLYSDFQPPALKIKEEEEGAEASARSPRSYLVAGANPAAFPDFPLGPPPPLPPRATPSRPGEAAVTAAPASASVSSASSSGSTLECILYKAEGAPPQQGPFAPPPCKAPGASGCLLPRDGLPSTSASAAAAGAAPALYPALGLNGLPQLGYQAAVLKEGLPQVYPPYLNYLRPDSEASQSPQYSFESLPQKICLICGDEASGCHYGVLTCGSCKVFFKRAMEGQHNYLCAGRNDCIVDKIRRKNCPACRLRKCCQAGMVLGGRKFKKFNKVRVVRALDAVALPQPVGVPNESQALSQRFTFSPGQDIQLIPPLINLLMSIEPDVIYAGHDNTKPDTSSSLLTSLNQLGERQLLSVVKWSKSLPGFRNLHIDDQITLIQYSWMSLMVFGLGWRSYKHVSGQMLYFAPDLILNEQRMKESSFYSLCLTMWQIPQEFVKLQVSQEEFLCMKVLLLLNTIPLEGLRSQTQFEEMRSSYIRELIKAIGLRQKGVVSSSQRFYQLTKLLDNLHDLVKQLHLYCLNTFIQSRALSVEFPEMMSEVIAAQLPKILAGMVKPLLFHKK

CCOC(=O)O[C@H](C)OC(=O)c1ccc2c(c1)cc(C(=O)NC1CCN(C(C)C)CC1)n2Cc1cc(-c2ccc(Cl)s2)on1
active: Potency [1] 22.7 µM | Potency [2] 22.7 µM | Potency [5] 45.4 µM | Potency [6] 45.4 µM | Potency [7] 14.3 µM | Potency [8] 50.9 µM
inactive: Potency [3] | Potency [4] | Potency [9]

Oc1ccc(C2(c3ccc(O)cc3)CC3CC2C2CCCC32)cc1 (stereo not drawn)
inactive: Potency [10] | Potency [11] | Potency [3] | Potency [4] | Potency [12] | Potency [13]
active: Potency [1] 41.6 µM | Potency [2] 58.7 µM | Potency [5] 58.7 µM | Potency [7] 46.6 µM | Potency [8] 52.3 µM

Cc1cc(O)c(C(C)(C)C)cc1C(C)(C)C
active: Potency [2] 48.6 µM | Potency [10] 49 µM | Potency [6] 61.1 µM | Potency [7] 61.1 µM
inactive: Potency [11] | Potency [4]

CC[C@@]1(O)C(=O)OCc2c1cc1n(c2=O)Cc2cc3c(CN(C)C)c(O)ccc3nc2-1
inactive: Potency [14] | Potency [10] | Potency [9] | max activation [15] -5.54% | Potency [16]

CCN(CC)CCCC(C)Nc1c2ccc(Cl)cc2nc2ccc(OC)cc12 (stereo not drawn)
inactive: Potency [14] | Potency [10] | Potency [3] | Potency [17] | Potency [16]
active: Potency [1] 13.3 µM | Potency [9] 5.96 µM

CCCCCCCCCOC(=O)c1ccc(O)cc1
active: Potency [18] 24 µM | Potency [6] 53.7 µM | Potency [7] 53.7 µM | Potency [8] 60.3 µM
inactive: Potency [14] | Potency [11] | Potency [9]

O=[N+]([O-])c1ccccc1Nc1ccccc1
active: Potency [9] 48.3 µM
inactive: Potency [1] | Potency [2] | Potency [10] | Potency [11] | Potency [3] | Potency [4] | Potency [5] | Potency [6] | Potency [7] | Potency [12] | Potency [8]

CNCc1cc(F)ccc1Oc1ccc(Cl)c(Cl)c1
active: Potency [18] 61.1 µM | Potency [5] 61.1 µM | Potency [7] 61.1 µM | Potency [13] 1.78 µM
inactive: Potency [1] | Potency [2] | Potency [14] | Potency [10] | Potency [11] | Potency [12] | Potency [9]

O=C(Nc1cccc([N+](=O)[O-])c1)c1cc2ccccc2cc1O
inactive: Potency [2] | Potency [11] | Potency [3] | Potency [4] | Potency [6] | Potency [12]
active: Potency [1] 24.3 µM | Potency [5] 3.86 µM | Potency [7] 4.33 µM | Potency [8] 6.11 µM | Potency [9] 6.11 µM | Potency [13] 25.2 µM

CCOc1ccc2nc3cc(N)ccc3c(N)c2c1
active: Potency [13] 15.5 µM
inactive: Potency [2] | Potency [10] | Potency [3] | Potency [4] | Potency [6] | Potency [12] | Potency [9] | max activation [15] 1.69% | Potency [16]

COc1ccc(CN2CCN(C(c3ccc(F)cc3)c3ccc(F)cc3)CC2)c(OC)c1OC
inactive: Potency [3] | Potency [6] | Potency [12] | max activation [15] -8.37% | Potency [16]
active: Potency [1] 16.8 µM | Potency [2] 13.3 µM | Potency [10] 23.9 µM | Potency [5] 26.6 µM | Potency [7] 26.6 µM | Potency [8] 26.6 µM | Potency [13] 4.9 µM

CN1CCC(Nc2ncc3ncnc(Nc4ccc(F)c(Cl)c4)c3n2)CC1
inactive: Potency [14] | Potency [10] | Potency [3] | Potency [4] | max activation [15] -19.5%
active: Potency [1] 16.8 µM | Potency [2] 9.44 µM | Potency [5] 26.6 µM | Potency [7] 29.8 µM | Potency [9] 10.6 µM | Potency [16] 28.2 µM | Potency [13] 6.92 µM

Cc1cccc2c1cc1ccc3cccc4ccc2c1c34
inactive: Potency [1] | Potency [14] | Potency [3] | Potency [4] | Potency [5] | Potency [6] | Potency [12] | Potency [9] | Potency [13]

OCCN(CCO)c1nc(N2CCCCC2)c2nc(N(CCO)CCO)nc(N3CCCCC3)c2n1
inactive: Potency [10] | Potency [3] | Potency [6] | Potency [12]
active: Potency [13] 9.77 µM
